The record followed here is ChEMBL document CHEMBL1961873, “Compounds: GSK PKIS; Assays: Nanosyn kinase panel” (2012).

For test [1], the target named is Protein kinase C gamma type (Homo sapiens) (UniProt P05129). The settings on record: at 1 µM.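 Note: each value is an averaged percent inhibition of the enzyme.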
The target of test [2] is T1, Protein kinase C iota type (Homo sapiens) (UniProt P41743).
T1 sequence (whole entry): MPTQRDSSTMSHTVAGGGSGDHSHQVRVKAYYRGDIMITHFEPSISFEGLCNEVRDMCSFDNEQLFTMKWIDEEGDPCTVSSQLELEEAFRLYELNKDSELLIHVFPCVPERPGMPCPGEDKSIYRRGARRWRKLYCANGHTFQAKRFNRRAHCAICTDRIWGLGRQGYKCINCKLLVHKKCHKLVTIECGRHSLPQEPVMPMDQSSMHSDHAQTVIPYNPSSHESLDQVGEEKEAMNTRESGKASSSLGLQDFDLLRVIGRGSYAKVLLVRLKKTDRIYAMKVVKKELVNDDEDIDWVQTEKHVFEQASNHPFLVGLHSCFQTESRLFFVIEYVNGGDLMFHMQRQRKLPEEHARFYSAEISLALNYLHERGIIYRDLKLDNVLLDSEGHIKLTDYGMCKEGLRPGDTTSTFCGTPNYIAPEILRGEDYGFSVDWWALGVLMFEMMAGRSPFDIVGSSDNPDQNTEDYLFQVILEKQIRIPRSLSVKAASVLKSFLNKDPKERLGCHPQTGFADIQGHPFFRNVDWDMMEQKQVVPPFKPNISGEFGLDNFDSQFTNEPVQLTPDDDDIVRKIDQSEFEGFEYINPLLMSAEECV
The settings on record: at 0.1 µM.

In test [3] the target is T1, Protein kinase C iota type (Homo sapiens). The settings on record: at 1 µM.
The target of test [4] is Protein kinase C theta type (Homo sapiens) (UniProt Q04759). The settings on record: at 0.1 µM.
Protein kinase C theta type (Homo sapiens), sequence (Q04759 whole entry, looked up): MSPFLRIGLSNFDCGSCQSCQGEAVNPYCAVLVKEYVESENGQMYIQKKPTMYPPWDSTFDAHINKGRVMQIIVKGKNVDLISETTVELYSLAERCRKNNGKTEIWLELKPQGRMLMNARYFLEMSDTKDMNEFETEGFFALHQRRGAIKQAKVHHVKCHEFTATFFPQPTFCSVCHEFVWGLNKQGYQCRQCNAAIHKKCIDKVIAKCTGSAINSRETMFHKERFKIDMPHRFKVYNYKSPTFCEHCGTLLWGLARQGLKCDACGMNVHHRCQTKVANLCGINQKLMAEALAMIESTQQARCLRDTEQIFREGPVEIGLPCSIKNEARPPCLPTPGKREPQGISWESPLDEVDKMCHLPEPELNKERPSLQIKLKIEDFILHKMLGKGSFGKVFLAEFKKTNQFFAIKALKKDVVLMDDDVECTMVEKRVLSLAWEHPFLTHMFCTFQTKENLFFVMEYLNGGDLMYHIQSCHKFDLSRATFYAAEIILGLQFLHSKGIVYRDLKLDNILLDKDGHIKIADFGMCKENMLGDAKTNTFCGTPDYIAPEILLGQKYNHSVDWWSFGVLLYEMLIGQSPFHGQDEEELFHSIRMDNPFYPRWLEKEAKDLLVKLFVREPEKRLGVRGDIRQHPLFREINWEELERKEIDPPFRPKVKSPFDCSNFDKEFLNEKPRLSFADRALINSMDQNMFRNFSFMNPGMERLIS
The target is the same in test [5]. The note with it: at 1 µM.
In test [6] the target is Protein kinase C beta type (Homo sapiens) (UniProt P05771). The settings on record: at 0.1 µM.
Protein kinase C beta type (Homo sapiens), sequence (P05771 2-671 limits assumed): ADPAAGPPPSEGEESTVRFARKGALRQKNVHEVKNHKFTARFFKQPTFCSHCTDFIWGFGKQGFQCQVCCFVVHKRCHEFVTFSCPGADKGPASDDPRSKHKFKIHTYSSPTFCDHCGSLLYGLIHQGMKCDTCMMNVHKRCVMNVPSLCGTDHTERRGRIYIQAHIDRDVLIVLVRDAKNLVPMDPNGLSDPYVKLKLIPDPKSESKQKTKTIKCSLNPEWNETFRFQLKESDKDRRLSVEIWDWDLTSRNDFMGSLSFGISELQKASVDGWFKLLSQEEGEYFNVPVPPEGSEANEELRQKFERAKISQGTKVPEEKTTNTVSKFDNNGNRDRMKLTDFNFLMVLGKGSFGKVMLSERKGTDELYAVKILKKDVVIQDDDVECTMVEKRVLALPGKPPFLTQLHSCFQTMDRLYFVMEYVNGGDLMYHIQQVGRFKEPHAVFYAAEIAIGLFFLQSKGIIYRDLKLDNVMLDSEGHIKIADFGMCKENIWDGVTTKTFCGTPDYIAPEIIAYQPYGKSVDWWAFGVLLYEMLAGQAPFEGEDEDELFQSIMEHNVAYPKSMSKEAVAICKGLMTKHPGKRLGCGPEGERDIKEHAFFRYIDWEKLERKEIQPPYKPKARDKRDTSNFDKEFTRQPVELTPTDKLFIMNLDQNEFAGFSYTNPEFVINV
Test [7] has the same target. The note with it: at 1 µM.
For test [8], the target named is T2, Serine/threonine-protein kinase D1 (Homo sapiens) (UniProt Q15139).
T2 sequence (whole entry): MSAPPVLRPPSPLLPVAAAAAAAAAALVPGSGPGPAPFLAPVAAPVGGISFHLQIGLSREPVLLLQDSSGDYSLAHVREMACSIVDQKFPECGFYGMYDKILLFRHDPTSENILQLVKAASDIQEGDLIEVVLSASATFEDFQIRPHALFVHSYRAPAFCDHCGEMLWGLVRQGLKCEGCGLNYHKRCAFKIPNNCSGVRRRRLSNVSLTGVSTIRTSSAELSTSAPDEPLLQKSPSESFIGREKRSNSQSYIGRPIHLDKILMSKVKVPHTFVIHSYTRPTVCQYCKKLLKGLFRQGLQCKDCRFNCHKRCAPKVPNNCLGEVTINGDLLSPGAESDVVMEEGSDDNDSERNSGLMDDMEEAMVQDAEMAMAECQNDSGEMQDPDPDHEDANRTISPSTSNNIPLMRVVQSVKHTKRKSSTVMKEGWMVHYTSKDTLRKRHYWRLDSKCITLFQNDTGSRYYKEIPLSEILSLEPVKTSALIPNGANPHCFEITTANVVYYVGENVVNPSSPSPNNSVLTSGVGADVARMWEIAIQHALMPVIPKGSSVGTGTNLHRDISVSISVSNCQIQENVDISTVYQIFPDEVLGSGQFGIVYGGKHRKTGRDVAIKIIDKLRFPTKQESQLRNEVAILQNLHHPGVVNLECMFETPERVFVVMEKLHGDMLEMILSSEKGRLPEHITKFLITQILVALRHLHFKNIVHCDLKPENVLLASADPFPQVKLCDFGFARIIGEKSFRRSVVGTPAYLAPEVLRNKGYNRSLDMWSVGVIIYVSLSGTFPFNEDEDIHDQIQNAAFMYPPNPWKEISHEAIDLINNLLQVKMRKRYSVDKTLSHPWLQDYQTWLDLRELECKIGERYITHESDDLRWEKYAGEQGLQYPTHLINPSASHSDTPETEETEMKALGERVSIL
The settings on record: at 0.1 µM.

In test [9] the target is T2, Serine/threonine-protein kinase D1 (Homo sapiens). The note with it: at 1 µM.
Test [10] has as its target T3, Serine/threonine-protein kinase D2 (Homo sapiens) (UniProt Q9BZL6).
T3 sequence (whole entry): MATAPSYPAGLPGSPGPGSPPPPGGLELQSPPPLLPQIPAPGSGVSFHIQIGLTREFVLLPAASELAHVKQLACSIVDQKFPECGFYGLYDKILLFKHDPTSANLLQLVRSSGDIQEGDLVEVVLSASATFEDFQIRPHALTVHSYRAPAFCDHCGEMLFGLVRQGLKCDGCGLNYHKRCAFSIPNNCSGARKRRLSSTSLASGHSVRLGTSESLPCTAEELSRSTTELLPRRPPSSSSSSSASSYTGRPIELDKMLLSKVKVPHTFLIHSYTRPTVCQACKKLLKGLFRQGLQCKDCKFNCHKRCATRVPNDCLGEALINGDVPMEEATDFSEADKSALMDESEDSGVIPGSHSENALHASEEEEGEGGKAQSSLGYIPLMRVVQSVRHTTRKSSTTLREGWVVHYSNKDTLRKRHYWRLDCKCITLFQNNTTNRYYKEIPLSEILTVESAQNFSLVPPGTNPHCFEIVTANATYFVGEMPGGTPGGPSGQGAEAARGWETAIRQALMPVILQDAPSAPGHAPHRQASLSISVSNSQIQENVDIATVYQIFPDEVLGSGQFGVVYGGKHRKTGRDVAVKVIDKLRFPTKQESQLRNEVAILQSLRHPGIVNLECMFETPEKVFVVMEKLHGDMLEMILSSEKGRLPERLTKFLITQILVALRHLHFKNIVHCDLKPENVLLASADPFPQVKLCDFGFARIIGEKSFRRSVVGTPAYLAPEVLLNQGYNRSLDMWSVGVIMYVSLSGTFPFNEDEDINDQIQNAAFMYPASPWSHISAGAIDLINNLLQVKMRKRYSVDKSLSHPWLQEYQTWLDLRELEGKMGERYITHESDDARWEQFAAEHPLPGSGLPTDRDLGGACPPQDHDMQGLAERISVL
The note with it: at 0.1 µM.

In test [11] the target is T3, Serine/threonine-protein kinase D2 (Homo sapiens). The settings on record: at 1 µM.
In test [12] the target is T4, Serine/threonine-protein kinase D3 (Homo sapiens) (UniProt O94806).
T4 sequence (whole entry): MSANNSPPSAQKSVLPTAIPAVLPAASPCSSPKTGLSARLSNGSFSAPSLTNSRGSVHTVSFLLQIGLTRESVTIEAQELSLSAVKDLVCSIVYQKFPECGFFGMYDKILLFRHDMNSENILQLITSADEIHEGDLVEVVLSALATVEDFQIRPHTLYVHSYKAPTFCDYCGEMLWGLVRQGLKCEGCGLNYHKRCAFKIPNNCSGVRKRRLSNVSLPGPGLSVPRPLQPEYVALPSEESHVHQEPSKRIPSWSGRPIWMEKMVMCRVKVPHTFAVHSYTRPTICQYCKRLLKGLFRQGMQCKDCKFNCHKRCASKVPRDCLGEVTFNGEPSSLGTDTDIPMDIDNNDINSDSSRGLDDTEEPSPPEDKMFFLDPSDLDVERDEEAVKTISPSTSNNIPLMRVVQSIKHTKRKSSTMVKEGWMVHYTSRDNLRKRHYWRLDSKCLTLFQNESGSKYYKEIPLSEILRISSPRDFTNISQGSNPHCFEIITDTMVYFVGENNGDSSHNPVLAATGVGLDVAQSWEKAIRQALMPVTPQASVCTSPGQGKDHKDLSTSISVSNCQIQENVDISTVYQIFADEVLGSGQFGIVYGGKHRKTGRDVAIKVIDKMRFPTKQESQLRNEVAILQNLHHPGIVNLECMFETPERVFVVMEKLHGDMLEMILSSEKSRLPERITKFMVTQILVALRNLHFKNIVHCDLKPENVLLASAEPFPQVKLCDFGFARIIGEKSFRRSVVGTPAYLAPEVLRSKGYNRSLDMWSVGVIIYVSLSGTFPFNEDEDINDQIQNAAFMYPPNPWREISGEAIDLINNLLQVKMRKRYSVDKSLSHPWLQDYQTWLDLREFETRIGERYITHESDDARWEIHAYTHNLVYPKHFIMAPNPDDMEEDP
The settings on record: at 0.1 µM.

Test [13] addresses T4, Serine/threonine-protein kinase D3 (Homo sapiens). The settings on record: at 1 µM.
Test [14] concerns the target T5, cGMP-dependent protein kinase 1 (Homo sapiens) (UniProt Q13976).
T5 sequence (whole entry): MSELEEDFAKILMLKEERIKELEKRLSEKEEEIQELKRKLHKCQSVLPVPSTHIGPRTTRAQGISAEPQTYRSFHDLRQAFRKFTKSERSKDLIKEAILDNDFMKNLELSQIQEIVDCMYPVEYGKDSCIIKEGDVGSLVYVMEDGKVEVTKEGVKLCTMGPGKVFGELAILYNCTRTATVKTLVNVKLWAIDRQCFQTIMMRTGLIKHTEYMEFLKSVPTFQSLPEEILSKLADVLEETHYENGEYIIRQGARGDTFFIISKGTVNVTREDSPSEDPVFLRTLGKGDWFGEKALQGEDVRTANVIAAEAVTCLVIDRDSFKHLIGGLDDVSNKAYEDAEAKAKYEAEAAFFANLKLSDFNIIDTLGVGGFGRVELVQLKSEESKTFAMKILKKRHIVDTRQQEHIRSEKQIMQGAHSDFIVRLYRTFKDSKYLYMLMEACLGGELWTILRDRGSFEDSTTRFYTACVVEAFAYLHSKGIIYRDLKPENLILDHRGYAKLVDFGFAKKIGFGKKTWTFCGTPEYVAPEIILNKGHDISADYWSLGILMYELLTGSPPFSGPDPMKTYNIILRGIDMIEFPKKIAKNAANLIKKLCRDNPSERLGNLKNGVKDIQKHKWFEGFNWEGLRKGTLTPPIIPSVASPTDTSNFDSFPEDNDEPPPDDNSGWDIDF
The note with it: at 0.1 µM.

Test [15] addresses T5, cGMP-dependent protein kinase 1 (Homo sapiens). The note with it: at 1 µM.
In test [16] the target is T6, cGMP-dependent protein kinase 2 (Homo sapiens) (UniProt Q13237).
T6 sequence (whole entry): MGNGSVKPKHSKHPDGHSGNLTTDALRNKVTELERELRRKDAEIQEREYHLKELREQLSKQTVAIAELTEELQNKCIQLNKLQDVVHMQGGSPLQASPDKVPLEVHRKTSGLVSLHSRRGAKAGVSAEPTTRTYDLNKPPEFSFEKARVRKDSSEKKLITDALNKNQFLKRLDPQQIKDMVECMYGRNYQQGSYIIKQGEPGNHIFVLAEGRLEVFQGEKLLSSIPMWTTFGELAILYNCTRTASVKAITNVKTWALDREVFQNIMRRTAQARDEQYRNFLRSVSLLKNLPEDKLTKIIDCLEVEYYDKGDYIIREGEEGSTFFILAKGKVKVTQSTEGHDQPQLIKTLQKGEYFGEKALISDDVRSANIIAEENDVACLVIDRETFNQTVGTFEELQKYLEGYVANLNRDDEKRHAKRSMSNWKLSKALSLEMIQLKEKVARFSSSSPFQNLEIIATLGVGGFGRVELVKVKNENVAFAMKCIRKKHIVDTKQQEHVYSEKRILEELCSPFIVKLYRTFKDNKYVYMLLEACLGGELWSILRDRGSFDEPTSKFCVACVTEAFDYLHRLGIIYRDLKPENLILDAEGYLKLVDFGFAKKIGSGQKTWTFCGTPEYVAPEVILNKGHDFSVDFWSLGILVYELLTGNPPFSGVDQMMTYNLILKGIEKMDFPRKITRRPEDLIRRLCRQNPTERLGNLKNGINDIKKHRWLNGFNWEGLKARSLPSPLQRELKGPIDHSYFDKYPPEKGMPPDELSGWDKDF
The settings on record: at 0.1 µM.

Test [17] concerns the target T6, cGMP-dependent protein kinase 2 (Homo sapiens). The note with it: at 1 µM.
For test [18], the target named is T7, cAMP-dependent protein kinase catalytic subunit PRKX (Homo sapiens) (UniProt P51817).
T7 sequence (whole entry): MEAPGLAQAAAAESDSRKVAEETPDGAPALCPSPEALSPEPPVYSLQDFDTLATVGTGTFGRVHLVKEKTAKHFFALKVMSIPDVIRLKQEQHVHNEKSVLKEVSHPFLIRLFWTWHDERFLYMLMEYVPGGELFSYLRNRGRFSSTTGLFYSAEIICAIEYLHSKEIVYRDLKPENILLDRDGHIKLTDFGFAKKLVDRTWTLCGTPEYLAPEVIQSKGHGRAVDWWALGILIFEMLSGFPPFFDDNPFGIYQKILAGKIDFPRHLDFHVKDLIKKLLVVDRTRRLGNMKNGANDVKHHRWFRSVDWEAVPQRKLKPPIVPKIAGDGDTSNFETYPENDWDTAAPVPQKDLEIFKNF
The settings on record: at 0.1 µM.

For test [19], the target named is T7, cAMP-dependent protein kinase catalytic subunit PRKX (Homo sapiens). The settings on record: at 1 µM.
Test [20] has as its target Rho-associated protein kinase 1 (Homo sapiens) (UniProt Q13464). The settings on record: at 0.1 µM.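 Note: values are mean percent inhibition of ROCK1.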

Rho-associated protein kinase 1 (Homo sapiens), sequence (Q13464 2-1354 limits assumed): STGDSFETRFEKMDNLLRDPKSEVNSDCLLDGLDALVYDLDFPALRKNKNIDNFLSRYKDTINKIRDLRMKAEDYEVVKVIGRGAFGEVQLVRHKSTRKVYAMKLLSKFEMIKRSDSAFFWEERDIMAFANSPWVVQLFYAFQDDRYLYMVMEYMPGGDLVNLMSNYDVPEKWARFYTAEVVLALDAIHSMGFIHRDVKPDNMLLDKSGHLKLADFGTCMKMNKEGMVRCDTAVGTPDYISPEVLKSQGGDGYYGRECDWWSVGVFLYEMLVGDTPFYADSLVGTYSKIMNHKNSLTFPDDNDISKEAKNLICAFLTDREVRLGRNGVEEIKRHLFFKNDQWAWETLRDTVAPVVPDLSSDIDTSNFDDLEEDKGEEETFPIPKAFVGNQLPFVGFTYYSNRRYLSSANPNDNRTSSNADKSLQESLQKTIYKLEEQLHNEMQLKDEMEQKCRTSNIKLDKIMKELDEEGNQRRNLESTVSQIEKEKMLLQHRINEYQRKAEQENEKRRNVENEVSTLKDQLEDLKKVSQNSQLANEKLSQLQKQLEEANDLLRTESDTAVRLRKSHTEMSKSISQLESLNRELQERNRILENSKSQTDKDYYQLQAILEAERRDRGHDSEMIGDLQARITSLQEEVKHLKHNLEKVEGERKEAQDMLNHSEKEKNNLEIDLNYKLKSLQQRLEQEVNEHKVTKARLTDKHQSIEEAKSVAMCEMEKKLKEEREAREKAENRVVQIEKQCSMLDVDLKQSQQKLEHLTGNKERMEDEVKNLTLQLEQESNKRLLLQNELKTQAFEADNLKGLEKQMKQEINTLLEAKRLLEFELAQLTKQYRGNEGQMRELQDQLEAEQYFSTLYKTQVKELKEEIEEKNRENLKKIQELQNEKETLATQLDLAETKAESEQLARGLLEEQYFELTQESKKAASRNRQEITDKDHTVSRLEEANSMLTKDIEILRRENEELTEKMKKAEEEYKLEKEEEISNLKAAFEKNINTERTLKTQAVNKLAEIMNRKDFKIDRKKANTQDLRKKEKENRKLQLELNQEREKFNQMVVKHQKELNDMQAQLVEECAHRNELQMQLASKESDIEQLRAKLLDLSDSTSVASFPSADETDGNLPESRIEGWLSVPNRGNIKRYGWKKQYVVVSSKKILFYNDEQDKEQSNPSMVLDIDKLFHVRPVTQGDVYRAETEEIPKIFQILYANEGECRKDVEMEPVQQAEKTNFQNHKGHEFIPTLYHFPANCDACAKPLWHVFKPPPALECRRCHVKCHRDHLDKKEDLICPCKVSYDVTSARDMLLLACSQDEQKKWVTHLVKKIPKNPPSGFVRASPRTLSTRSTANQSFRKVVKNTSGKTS

For orientation: inhibition means the drop in the measured response relative to a control, in per cent. Turning to `COc1ccc(-c2nn3ncccc3c2-c2ccnc(Nc3ccc4c(c3)OCCO4)n2)cc1`, the inhibition in [1] was 3.96%; in test [2], -0.29%; in test [3], 0.67%; in [4], 0.69%; in test [5], 2.58%; in test [6] it was 1.22%. For the same compound, the inhibition was determined as 7.32% in [7]; 3.21% in test [8]; 6.6% in test [9]; 2.69% in test [10]; 9.73% in test [11]; 2.09% in [12]. Also, the inhibition in test [13] was 8.59%; in test [14] it was -0.47%; in [15], -2.7%; in [16] it was 0.2%; in test [17], -1.06%; in test [18], 0.59%. For the same compound, the inhibition in test [19] is -0.08%; in [20] it was 0.43%.

Regarding `CC(=O)NCc1cccc(C#Cc2cncnc2Nc2ccc(OCc3cccc(F)c3)c(Cl)c2)c1`, the inhibition in test [1] is 1.3%; in test [2], 0.84%; in [3], 0.45%; in test [4] it was 0.15%; in [5], -0.29%; in [6], 0.7%. Moreover, the inhibition in test [7] turned out to be 0.37%; in [8], 3.28%; in test [9], 2.11%; in [10], 0.45%; in test [11] it was 2.16%; in test [12], 1.12%. Moreover, the inhibition in test [13] stood at 1.92%; in test [14], 1.14%; in test [15], 1.95%; in test [16] it was 1.31%; in test [17], 2.28%; in test [18], 1.14%. Besides, the values for the inhibition in test [19] and in test [20] were 2.2% and 0.02%, respectively.
